Test results from PubChem BioAssay (NCATS).
Inconclusive results are not listed. The source made the active and inactive calls. Unless noted, calls come from the whole dose curve; as a rule, active = well fitted curve in the direction sought with a large enough effect; inconclusive = small, poorly fitted or top-dose-only effect, or another doubt; inactive = no such curve, though single readings can be large; an effect the other way counts as inactive or inconclusive.

Assays:
[1] = molecular target: Cytochrome P450 3A4 (Homo sapiens) (UniProt P08684); experiment: qHTS Assay for Inhibitors and Substrates of Cytochrome P450 3A4 (AID 884); note: % is set by controls: 0 for no effect and ±100 for the full control effect; nearly all actives have a fitted effect of over 50% in size
Method in brief: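 20 nM human CYP3A4 with 25 uM Luciferin-PPXE (at KM) in 200 mM KPO4, preincubated 10 min with compound; NADPH regeneration started a 60 min RT reaction. Luciferin detected by luminescence, normalized to 57 uM ketoconazole as full inhibition.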

[2] = Confirmation and Secondary Assay for Modulators of Hemoglobin Beta Chain Splicing at IVS2 705 locus (AID 930);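 note: GFP fluorescence per well restored by corrected splicing of the IVS2-705 intron in EGFP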; note: potency is the fitted concentration of half-maximal effect
Method in brief: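 HeLa IVS2-705 EGFP reporter cells, 500/well, compound 2 d at 37C; correct splicing yields fluorescent EGFP. Control: 500 nM antisense PNA. Read-out: total peak GFP intensity.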

[3] = qHTS Assay for Lipid Storage Modulators (AID 1519; calls by dose curve; for activity change, negative = inhibition: % is set by controls: 0 for no effect and ±100 for the full control effect); conditions: Drosophila S3 cells, BODIPY lipid droplet/cell ratio, laser cytometry, cells loaded with oleic acid
Method in brief: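 Cells seeded at 5,000 per well were treated with compounds over a concentration series and loaded with oleic acid (400 uM, as added). Lipid droplet fluorescence (488 nm excitation, 500-530 nm channel) was read by laser-scanning cytometry and normalized to 20 uM Triacsin C.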

[4] = molecular target: Ubiquitin carboxyl-terminal hydrolase 1 (Homo sapiens) (UniProt O94782); experiment: Inhibitors of USP1/UAF1: Pilot qHTS (AID 504865); note: nearly all actives have a fitted effect of over 35% in size; note: potency is the fitted concentration of half-maximal effect;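 for activity change, negative = inhibition: rhodamine fluorescence freed from ubiquitin-rhodamine substrate followed over time; top concentration of the series differs between compounds; % is set by controls: 0 for no effect and ±100 for the full control effect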
Method in brief: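 USP1/UAF1 complex at 1 nM preincubated 15 min at room temperature with compound, then Ub-Rho substrate added at 150 nM final. Fluorescence (480/540 nm) read kinetically in 50 mM HEPES pH 7.8, 0.5 mM EDTA, 1 mM TCEP, 0.1 mg/ml BSA, 0.01% Tween-20.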

[5] = Confirmation and Secondary Assay for Modulators of Hemoglobin Beta Chain Splicing at IVS2 654 locus (AID 910);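 note: HeLa cells stably carrying EGFP split by mutant beta-globin IVS2-654 intron; % of control where 0% means no effect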
Method in brief: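 HeLa cells stably expressing EGFP interrupted by β-globin IVS2-654 intron, seeded overnight in Opti-MEM/2% FCS, then treated 2 days at 37 °C. Restored splicing read as total peak GFP intensity per well by laser scanning cytometry (488 nm excitation, 500–520 nm emission); 500 nM antisense PNA as control.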

[6] = molecular target: Cytochrome P450 3A4 (Homo sapiens) (UniProt P08684); experiment: qHTS Assay for Activators of Cytochrome P450 3A4 (AID 885); note: nearly all actives have a fitted effect of over 65% in size
Method in brief: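 Human CYP3A4 (20 nM) with Luciferin-PPXE at 25 uM (its KM) in 200 mM KPO4; 10 min compound preincubation, then NADPH regeneration and 60 min reaction at RT. Luciferin read by luminescence; normalized to 57 uM ketoconazole full inhibition.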

[7] = molecular target: Cytochrome P450 2D6 (Homo sapiens) (UniProt P10635); experiment: qHTS Assay for Inhibitors and Substrates of Cytochrome P450 2D6 (AID 891); note: potency is the fitted concentration of half-maximal effect; nearly all actives have a fitted effect of over 60% in size
Method in brief: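 Human CYP2D6 (5 nM) with 30 uM Luciferin-ME EGE (at Km) in 100 mM KPO4, compound preincubated 10 min, then NADPH regeneration system for 60 min at room temperature. Luciferin read by luminescence; normalized to 1.43 uM quinidine.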

[8] = measured here: cell count channel max response
[9] = measured here: lipid channel max response

Sequence of Ubiquitin carboxyl-terminal hydrolase 1 (Homo sapiens) (O94782 whole entry, looked up): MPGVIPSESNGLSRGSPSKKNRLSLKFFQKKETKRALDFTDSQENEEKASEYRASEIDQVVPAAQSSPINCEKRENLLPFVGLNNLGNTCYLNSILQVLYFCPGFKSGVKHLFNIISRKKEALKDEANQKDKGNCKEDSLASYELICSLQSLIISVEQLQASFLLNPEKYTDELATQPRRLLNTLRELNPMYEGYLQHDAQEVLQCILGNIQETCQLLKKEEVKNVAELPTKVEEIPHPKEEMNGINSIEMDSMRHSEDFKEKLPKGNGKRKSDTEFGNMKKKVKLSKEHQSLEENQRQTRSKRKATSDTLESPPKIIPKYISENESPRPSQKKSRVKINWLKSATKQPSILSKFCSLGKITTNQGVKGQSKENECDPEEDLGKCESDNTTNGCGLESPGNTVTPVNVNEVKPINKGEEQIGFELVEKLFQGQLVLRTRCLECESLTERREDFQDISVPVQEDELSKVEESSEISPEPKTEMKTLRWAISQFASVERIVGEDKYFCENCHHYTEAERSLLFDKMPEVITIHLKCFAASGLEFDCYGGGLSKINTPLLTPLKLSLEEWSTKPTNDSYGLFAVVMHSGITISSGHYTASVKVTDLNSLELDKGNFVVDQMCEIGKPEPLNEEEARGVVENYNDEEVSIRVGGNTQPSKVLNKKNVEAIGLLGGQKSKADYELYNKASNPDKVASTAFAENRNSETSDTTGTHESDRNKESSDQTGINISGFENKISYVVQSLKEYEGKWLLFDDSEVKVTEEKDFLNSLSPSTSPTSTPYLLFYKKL
Sequence of Cytochrome P450 3A4 (Homo sapiens) (P08684 whole entry, looked up): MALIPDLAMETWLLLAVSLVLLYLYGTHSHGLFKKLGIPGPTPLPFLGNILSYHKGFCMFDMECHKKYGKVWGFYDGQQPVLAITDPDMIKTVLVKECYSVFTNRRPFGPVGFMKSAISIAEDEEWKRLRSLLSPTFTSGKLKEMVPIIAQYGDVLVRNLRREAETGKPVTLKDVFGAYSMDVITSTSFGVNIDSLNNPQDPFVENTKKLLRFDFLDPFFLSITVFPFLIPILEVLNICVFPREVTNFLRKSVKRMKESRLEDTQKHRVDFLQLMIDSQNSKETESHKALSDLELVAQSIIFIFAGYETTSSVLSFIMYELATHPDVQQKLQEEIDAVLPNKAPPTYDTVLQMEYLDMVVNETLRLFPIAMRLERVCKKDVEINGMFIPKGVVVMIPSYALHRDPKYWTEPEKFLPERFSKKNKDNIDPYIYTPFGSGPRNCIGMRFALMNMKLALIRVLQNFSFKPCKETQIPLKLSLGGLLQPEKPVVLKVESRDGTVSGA
Sequence of Cytochrome P450 2D6 (Homo sapiens) (P10635 whole entry, looked up): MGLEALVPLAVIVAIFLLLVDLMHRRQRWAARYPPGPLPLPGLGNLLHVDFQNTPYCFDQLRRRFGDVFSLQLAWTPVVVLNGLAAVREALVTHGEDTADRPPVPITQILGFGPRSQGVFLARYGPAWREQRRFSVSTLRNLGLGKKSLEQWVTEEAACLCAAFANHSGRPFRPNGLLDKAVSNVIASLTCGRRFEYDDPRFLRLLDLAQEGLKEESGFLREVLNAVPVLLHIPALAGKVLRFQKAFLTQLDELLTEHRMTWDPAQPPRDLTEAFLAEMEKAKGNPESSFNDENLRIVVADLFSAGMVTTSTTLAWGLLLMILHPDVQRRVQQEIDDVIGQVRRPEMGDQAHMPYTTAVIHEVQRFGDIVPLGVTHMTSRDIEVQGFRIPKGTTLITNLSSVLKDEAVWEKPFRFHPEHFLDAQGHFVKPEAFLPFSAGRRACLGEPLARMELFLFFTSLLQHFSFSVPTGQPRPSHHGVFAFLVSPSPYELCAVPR

For `C[C@]12CCC3C(C=CC4=CC(=O)CC[C@]43C)C1CC[C@]2(O)CCC(=O)O` (some centres not stated), the Potency [1] was “inactive”, the Potency [2] was “inactive” and the activity change, negative = inhibition ([3]; at 57.5 µM (top of the series)) was 1.44% (inactive). For the same compound, the max response [3, 8] was 28.8%, the max response [3, 9] was 34.1% and the Potency [4] was “inactive”.
In the case of `Oc1ccc2c3c1OC1C(O)CC[C@]4(O)C(C2)N(CC2CCC2)CC[C@]314` (some centres not stated), the Potency [5] is reported as “inactive”, the Potency [2] is reported as “inactive” and the activity change, negative = inhibition ([3]; at 57.5 µM (top of the series)) is reported as -5.68% (inactive). For the same compound, the max response [3, 8] was 13.5%, the max response [3, 9] was 9.11% and the Potency [4] was “inactive”.
In the case of `CC(=O)OC1CC(OC(C)=O)[C@]2(C)C(CC(OC(C)=O)[C@]3(C)C2CC[C@@]2(C)C(c4ccoc4)C[C@H]4O[C@]432)C1(C)C` (some centres not stated), the Potency [5] is reported as “inactive”, the Potency [2] is reported as “inactive” and the activity change, negative = inhibition ([3]; at 57.5 µM (top of the series)) is reported as 6.91% (inactive). For the same compound, the max response [3, 8] was 9.38%, the max response [3, 9] was 19.4% and the Potency [4] was “inactive”.
For `O=C(O)c1nn(Cc2ccc(Cl)c(Cl)c2)c2ccccc12`, the Potency [1] was “inactive”, the Potency [2] was “inactive” and the activity change, negative = inhibition ([3]; at 57.5 µM (top of the series)) was 4.27% (inactive). For the same compound, the max response [3, 8] was 10.4%, the max response [3, 9] was 16.9% and the Potency [4] was “inactive”.
With `COC1=CC23CCCN2CCc2cc4c(cc2C3C1O)OCO4` (configuration not stated) the Potency [6] was “inactive”, the Potency [5] was “inactive” and the Potency [2] was “inactive”. For the same compound, the activity change, negative = inhibition ([3]; at 57.5 µM (top of the series)) was 15.3% (inactive), the max response [3, 8] was 26.5% and the max response [3, 9] was 52.2%. For the same compound, the Potency [4] was “inactive”.
In the case of `C[C@@]12CCC3C(CC[C@@H]4CC(O)CC[C@@]34C)C1CCC2O` (some centres not stated), the Potency [5] is reported as “inactive”, the Potency [2] is reported as “inactive” and the activity change, negative = inhibition ([3]; at 57.5 µM (top of the series)) is reported as 5.33% (inactive). For the same compound, the max response [3, 8] was 18.2%, the max response [3, 9] was 26% and the Potency [4] was “inactive”.
With `N#C/C(=C\c1ccc(O)cc1)C(=O)O` the Potency [6] was “inactive”, the Potency [2] was “inactive” and the activity change, negative = inhibition ([3]; at 57.5 µM (top of the series)) was 4.55% (inactive). The max response [3, 8] was 8.92%, the max response [3, 9] was 15.9% and the Potency [4] was “inactive”.
In the case of `NCC(=O)c1ccccc1`, the Potency [6] is reported as “inactive”, the Potency [5] is reported as “inactive” and the Potency [2] is reported as “inactive”. The activity change, negative = inhibition ([3]; at 57.5 µM (top of the series)) was 8.66% (inactive), the max response [3, 8] was 23.8% and the max response [3, 9] was 35.4%. For the same compound, the Potency [4] was “inactive”.
For `CC1(C)C(O)CC(O)[C@]2(C)C1CC(O)[C@]1(C)C2CC[C@@]2(C)C(c3ccoc3)CC3OC312` (some centres not stated), the Potency [6] was “inactive”, the Potency [5] was “inactive” and the Potency [2] was “inactive”. For the same compound, the activity change, negative = inhibition ([3]; at 57.5 µM (top of the series)) was -10.5% (inactive), the max response [3, 8] was -11.5% and the max response [3, 9] was -19.8%. The Potency [4] was “inactive”.
For `CCC12C=CCN3CCC4(c5ccc(OC)cc5N(C)C4[C@@](O)(C(=O)OC)C1OC(C)=O)C32` (some centres not stated), the Potency [6] was “inactive”, the Potency [5] was “inactive” and the Potency [2] was “inactive”. The activity change, negative = inhibition ([3]; at 57.5 µM (top of the series)) was 1.88% (inactive), the max response [3, 8] was 13.3% and the max response [3, 9] was 25%. For the same compound, the Potency [4] was “inactive”.
In the case of `COc1c(CC=C(C)C)c2c(c3oc(=O)c(-c4ccc(O)cc4)c(O)c13)C=CC(C)(C)O2`, the Potency [6] is reported as “inactive”, the Potency [2] is reported as “inactive” and the activity change, negative = inhibition ([3]; at 57.5 µM (top of the series)) is reported as 3.02% (inactive). The max response [3, 8] was 14.5%, the max response [3, 9] was 15.5% and the Potency [4] was 79400 nM (active).
For `NNCc1ccccc1`, the Potency [6] was “inactive”, the Potency [5] was “inactive” and the activity change, negative = inhibition ([3]; at 57.5 µM (top of the series)) was 14.8% (inactive). For the same compound, the max response [3, 8] was 5.74%, the max response [3, 9] was 20.3% and the Potency [4] was “inactive”.
In the case of `Cc1[nH]c2ccccc2c1CN(C)C`, the Potency [6] is reported as “inactive”, the Potency [5] is reported as “inactive” and the activity change, negative = inhibition ([3]; at 57.5 µM (top of the series)) is reported as 11.5% (inactive). The max response [3, 8] was 9.14%, the max response [3, 9] was 21.3% and the Potency [4] was “inactive”.
For `CC1O[C@@H](OC2CC(O)[C@@]3(CO)C4C(O)C[C@@]5(C)C(C6=CC(=O)OC6)CC[C@]5(O)C4CC[C@]3(O)C2)C(O)C(O)C1O` (some centres not stated), the Potency [1] was “inactive”, the Potency [2] was “inactive” and the activity change, negative = inhibition ([3]; at 57.5 µM (top of the series)) was 3.6% (inactive). The max response [3, 8] was 6.17%, the max response [3, 9] was 13.6% and the Potency [4] was “inactive”.
With `CC1C(=O)OC2C1CC[C@@]1(C)C=CC(=O)[C@@]3(C)O[C@@]213` (some centres not stated) the Potency [6] was “inactive”, the Potency [2] was “inactive” and the activity change, negative = inhibition ([3]; at 57.5 µM (top of the series)) was 3.63% (inactive). For the same compound, the max response [3, 8] was -6.2%, the max response [3, 9] was 2.49% and the Potency [4] was “inactive”.
For `Nc1ncn[nH]1`, the Potency [6] was “inactive”, the Potency [5] was “inactive” and the activity change, negative = inhibition ([3]; at 57.5 µM (top of the series)) was 11.2% (inactive). For the same compound, the max response [3, 8] was 9.75%, the max response [3, 9] was 23.5% and the Potency [4] was “inactive”.
With `CC(=O)O.CC(=O)O.[Cd]` the Potency [5] was “inactive”, the Potency [2] was “inactive” and the activity change, negative = inhibition ([3]; at 57.5 µM (top of the series)) was 4.11% (inactive). For the same compound, the max response [3, 8] was 7.92%, the max response [3, 9] was 9.61% and the Potency [4] was “inactive”.
With `CC1C(=O)OC2CCN3CC=C(COC(=O)[C@](C)(O)[C@]1(C)O)C23` (some centres not stated) the Potency [1] was “inactive”, the Potency [2] was “inactive” and the activity change, negative = inhibition ([3]; at 57.5 µM (top of the series)) was 5.81% (inactive). For the same compound, the max response [3, 8] was -2.74%, the max response [3, 9] was 4.32% and the Potency [4] was “inactive”.
In the case of `NC(=O)c1ccc(N)nc1`, the Potency [1] is reported as “inactive”, the Potency [2] is reported as “inactive” and the activity change, negative = inhibition ([3]; at 57.5 µM (top of the series)) is reported as 2.67% (inactive). The max response [3, 8] was 16.6%, the max response [3, 9] was 22.3% and the Potency [4] was “inactive”.
In the case of `CC1CC(O)[C@]2(O)[C@]13CC(=O)OC[C@@]2(C)[C@@](C)(O)C(=O)C3` (some centres not stated), the Potency [6] is reported as “inactive”, the Potency [2] is reported as “inactive” and the activity change, negative = inhibition ([3]; at 57.5 µM (top of the series)) is reported as 1.46% (inactive). The max response [3, 8] was 13.4%, the max response [3, 9] was 16.3% and the Potency [4] was “inactive”.
With `CNC(=O)Oc1ccc2c(c1)[C@@]1(C)CCN(C)[C@@H]1N2C` the Potency [7] was 631 nM (active), the activity change, negative = inhibition ([3]; at 25.7 µM (top of the series)) was -1.12% (inactive) and the max response [3, 8] was -3.51%. For the same compound, the max response [3, 9] was -6.16% and the Potency [4] was “inactive”.
For `O=C1CC2OCC=C3CN4CC[C@@]56c7ccccc7N1C5C2C3CC46` (some centres not stated), the Potency [5] was “inactive”, the Potency [2] was “inactive” and the activity change, negative = inhibition ([3]; at 57.5 µM (top of the series)) was -0.509% (inactive). For the same compound, the max response [3, 8] was 17.9%, the max response [3, 9] was 21.5% and the Potency [4] was “inactive”.
In the case of `CC1OC(O[C@@H]2C(O)CC(O[C@@H]3C(O)C[C@@H](OC4CC[C@]5(C)[C@H](CC[C@H]6[C@@H]5CC[C@]5(C)C(C7=CC(=O)OC7)C(O)C[C@@]65O)C4)OC3C)OC2C)CC(O)C1O` (some centres not stated), the Potency [1] is reported as “inactive”, the Potency [2] is reported as 1000 nM (active) and the activity change, negative = inhibition ([3]; at 57.5 µM (top of the series)) is reported as 10.1% (inactive). For the same compound, the max response [3, 8] was 12.5%, the max response [3, 9] was 20.2% and the Potency [4] was “inactive”.
With `C[C@@]12CCC(=O)C[C@@H]1CC[C@@H]1[C@@H]2CC[C@]2(C)C(=O)CC[C@@H]12` the Potency [1] was “inactive”, the Potency [2] was “inactive” and the activity change, negative = inhibition ([3]; at 57.5 µM (top of the series)) was 6.14% (inactive). The max response [3, 8] was 2.79%, the max response [3, 9] was 10.6% and the Potency [4] was “inactive”.
